95 molecules from PubChem BioAssay can be followed below.

A number with no mark means an inactive call. Active and inactive are the calls of the source.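 Rule for the calls: active = inhibition at or above 50% relative to wild type and mutant plate controls; inactive = inhibition below 50%.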

This test in a line: inhibitors of Chlamydomonas gravitaxis, primary screen, whole organism, Chlamydomonas reinhardtii, WT vs cilia-less mutant, absorbance, 96-well (AID 463189).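 Note: 0% = wild type cc124 cells in DMSO and 100% = ciliumless bld1 mutant cells.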 The conditions noted are these: OD600 absorbance, 2 days, at 10 µM, stronger effect = higher value.

`COc1ccccc1N1CCN(CCCNc2cc(=O)n(C)c(=O)n2C)CC1`: the inhibition is 9.94%.

Consider `CC(O)C(O)[C@H]1CNc2nc(N)[nH]c(=O)c2N1` (stereo not given in full), for which the inhibition was 6.73%.

Regarding `Nc1nc2ccc(Cl)cc2c2nc(-c3ccco3)nn12`, the inhibition was 1.54%.

In the case of `CC(N)(Cc1ccc(O)c(O)c1)C(=O)O` (stereo not given), the inhibition was 6.85%.

As for `O=c1ccc2ccc(O)c(O)c2o1`, the inhibition is -4.31%.

With `CN1CCc2cc(Cl)c(O)cc2[C@@H](c2ccccc2)C1`, the inhibition was 5.1%.

With `NC(N)=[N+]1CCc2ccccc2C1`, the inhibition is -2.7%.

As to `C=CCn1c(=O)c2c(nc(-c3ccc(S(=O)(=O)O)cc3)n2C)n(C)c1=O`, the inhibition is 4.78%.

Regarding `C=CC(N)CCC(=O)O` (stereo not given), the inhibition was -6.67%.

As for `CCCCOc1cc(CC2CNC(=O)N2)ccc1OC` (stereo not given), the inhibition is 2.83%.

Take `C[N+]1(CCCCC[N+]2(C)CCCC2)CCCC1`: the inhibition was -4.7%.

As for `N[C@H](CCC(=O)NCS(=O)(=O)O)C(=O)O`, the inhibition was 4.82%.

Consider `Cc1ccc(O)c(N=Nc2ccccc2)n1`, for which the inhibition was -1.99%.

`O=C1CCC(N2C(=O)c3ccccc3C2=O)C(=O)N1` (stereo not given): the inhibition was 10.8%.

`OCc1cc(C(O)CNCCCCCCOCCCCc2ccccc2)ccc1O` (stereo not given): the inhibition is 6.68%.

For the molecule `NCCCNCCSP(=O)(O)O`, the inhibition is 1.58%.

As for `CCN(CC)CCOC(=O)c1cc(Cl)c(N)cc1OC`, the inhibition is 2.34%.

On to `CCN(CC)CCOCCOC(=O)C1(c2ccccc2)CCCC1`, for which the inhibition is 5.28%.

`CSc1ccc2c(c1)C(N1CCN(C)CC1)Cc1ccccc1S2` (stereo not given): the inhibition is 0.427%.

`NC(N)=NCCCCN=C(N)N`: the inhibition is -4.67%.

Turning to `CCCCCCCC/C=C\CCCCCCCC(=O)NCCc1ccc(O)c(O)c1`, the inhibition is -1.34%.

Regarding `O=c1[nH]c(=O)n([C@H]2C[C@H](O)[C@@H](CO)O2)cc1Br`, the inhibition is 2.45%.

For the molecule `COc1ccccc1N1CCN(CCN2C(=O)CC3(CCCC3)CC2=O)CC1`, the inhibition was -4.14%.

`C[C@@H](Oc1ccc(Oc2cnc3ccc(Cl)cc3n2)cc1)C(=O)O`: the inhibition is 9.86%.

For the molecule `CC(CN(C)C)CN1c2ccccc2CCc2ccccc21` (stereo not given), the inhibition is 1.33%.

Regarding `O=C(O)Cc1c[nH]c2ccc(O)cc12`, the inhibition was -4.32%.

For `OC[C@H]1O[C@@H](n2cnc3c(NCCc4ccccc4)ncnc32)C(O)[C@H]1O` (stereo not given in full), the inhibition is -17%.

For the molecule `O=c1[nH]c2cc(Cl)c(Cl)cc2[nH]c1=O`, the inhibition was 5.88%.

In the case of `O=NN(CCCl)C(=O)NCCCl`, the inhibition was 6.33%.

On to `COc1ccccc1N1CCN(CCN(C(=O)C2CCCCC2)c2ccccn2)CC1`, for which the inhibition was 9.85%.

`Oc1cc2c(cc1O)CN(C(=S)NCCc1ccc(Cl)cc1)CCC2`: the inhibition was 23.4%.

On to `CN=c1nc(-c2ccccc2)n(-c2ccccc2)s1`, for which the inhibition was 13%.

Take `CCC1(C)CC(=O)NC1=O` (stereo not given): the inhibition was 1.95%.

As for `CCCC(=O)NCCc1c2n(c3ccc(OC)cc13)Cc1ccccc1-2`, the inhibition is -1.81%.

Regarding `Nc1cc(Cl)c(NC2=NCCN2)c(Cl)c1`, the inhibition was -3.5%.

In the case of `CCCCS(=N)(=O)CCC(N)C(=O)O` (stereo not given), the inhibition was -0.023%.

Consider `Nc1nc2[nH]c(=O)cnc2c(=O)[nH]1`, for which the inhibition is 5.48%.

Consider `C=CC[C@H](N)C(=O)O`, for which the inhibition was 4.13%.

On to `C#CCN(C)CCCOc1ccc(Cl)cc1Cl`, for which the inhibition is 24.1%.

Take `Cn1ccnc1`: the inhibition is 9.19%.

Turning to `Cc1cn([C@H]2C[C@@H](N=[N+]=[N-])[C@@H](CO)O2)c(=O)[nH]c1=O`, the inhibition is -6.23%.

For `O=c1[nH]c2ccccc2c2ccccc12`, the inhibition was 6.93%.

For `Cc1cccc(C2CN(C)CCc3c2cc(O)c(O)c3Cl)c1` (stereo not given), the inhibition was 3.56%.

Take `CCCN(CC1CC1)c1nc(C)nc(Nc2c(Cl)cc(Cl)cc2Cl)c1Cl`: the inhibition is 3.71%.

Turning to `[Li+]`, the inhibition is -0.162%.

For `CC1=C(C(=O)O)N2C(=O)[C@@H](NC(=O)C(N)C3=CCC=CC3)[C@H]2SC1` (stereo not given in full), the inhibition is 6.7%.

For the molecule `O=C1c2ccccc2-c2n[nH]c3cccc1c23`, the inhibition was 34.8%.

On to `CC(=O)SC1CC2=CC(=O)CC[C@]2(C)C2CC[C@@]3(C)C(CC[C@@]34CCC(=O)O4)C12` (stereo not given in full), for which the inhibition was 3.21%.

Regarding `CC(=O)N[C@H](C(=O)O)C(C)(C)SN=O`, the inhibition was 3.53%.

With `COc1ccc(C(=O)NCc2cccnc2)cc1C(=O)NCc1cccnc1`, the inhibition was 6.89%.

Consider `O=C1NCC2(CCN(CCc3ccccc3)CC2)O1`, for which the inhibition is -9.32%.

As for `CN=C(N)NCCC[C@H](N)C(=O)O`, the inhibition is 3.39%.

Regarding `N=C(N)SCCN`, the inhibition was -11.5%.

Regarding `Cn1ccc2cc3c(cc21)CCN3C(=O)Nc1cccnc1`, the inhibition is 9.75%.

In the case of `CC[C@H](NC(=O)c1c(C)c(-c2ccccc2)nc2ccccc12)c1ccccc1`, the inhibition was 9.84%.

For the molecule `Cn1cc(C(F)(F)F)nc1-c1ccc(OCC(O)CNCCOc2ccc(O)c(C(N)=O)c2)cc1` (stereo not given), the inhibition is -6.96%.

Take `CN/C(=C\[N+](=O)[O-])NCCSCc1ccc(CN(C)C)o1`: the inhibition was 1.86%.

Consider `O=C(O)CP(=O)(O)O`, for which the inhibition is 7.76%.

As to `O=C(O)CN(CCN(CC(=O)O)CC(=O)O)CCN(CC(=O)O)CC(=O)O`, the inhibition was 6.57%.

`Cc1cc(N)c2ccccc2[n+]1CCCCCCCCCC[n+]1c(C)cc(N)c2ccccc21`: the inhibition is 147% (active).

Consider `N[C@@H](Cc1c[nH]c2ccc(O)cc12)C(=O)O`, for which the inhibition is 4.83%.

On to `COc1[nH]c2ccc(F)cc2c1C(=O)OCC1CCN(CCNS(C)(=O)=O)CC1`, for which the inhibition is -12.7%.

On to `CNCCC(Oc1ccccc1C)c1ccccc1` (stereo not given), for which the inhibition is 10.9%.

On to `NC1CCN(O)C1=O` (stereo not given), for which the inhibition was 2.51%.

Take `Cc1cn[nH]c1`: the inhibition was 7.85%.

For `Cn1c(=O)c2[nH]c(-c3ccc(S(=O)(=O)O)cc3)nc2n(C)c1=O`, the inhibition is -2.33%.

For `CNC(=O)[C@H]1O[C@@H](n2cnc3c(NCc4cccc(I)c4)ncnc32)C(O)[C@H]1O` (stereo not given in full), the inhibition is 1.77%.

In the case of `Nc1ccc(CCNc2ncnc3c2ncn3C2OC(CO)C(O)C2O)cc1` (stereo not given), the inhibition was 3.12%.

In the case of `CCCCC/C=C\CC(O)/C=C/c1cccc(CC(O)CCCCO)n1` (stereo not given), the inhibition is -1.14%.

As for `NCCCCN`, the inhibition was -2.36%.

As for `CC(C)C[C@H](N)CSSC[C@@H](N)CC(C)C`, the inhibition was 6.54%.

For `C[C@H](Cc1ccc(O)c(O)c1)[C@@H](C)Cc1ccc(O)c(O)c1`, the inhibition is -6.71%.

Turning to `Cc1cccc(C#Cc2ccccc2)n1`, the inhibition is 8.4%.

As to `C=C(C)C1CC=C(C(=O)O)CC1` (stereo not given), the inhibition is 1.75%.

Consider `COC(=O)[C@@H]1[C@H]2C[C@H]3c4[nH]c5ccccc5c4CCN3C[C@@H]2CC[C@@H]1O`, for which the inhibition is 8.68%.

For `Cc1ccc(=O)n(-c2ccccc2)c1`, the inhibition was 4.35%.

Regarding `OCc1ccc(-c2nn(Cc3ccccc3)c3ccccc23)o1`, the inhibition is 3.81%.

For `NC(N)=N[C@@H](CCC(=O)O)C(=O)O`, the inhibition was 2.13%.

`O=C(O)CCC(C(=O)O)N1C(=O)c2ccccc2C1=O` (stereo not given): the inhibition was 0.124%.

As for `CCCCCCCCCCCCCCCCCC(=O)OC(CC(=O)O)C[N+](C)(C)C` (stereo not given), the inhibition was 6.23%.

In the case of `O=C(Nc1cccc(C(=O)Nc2ccc(S(=O)(=O)O)c3cc(S(=O)(=O)O)cc(S(=O)(=O)O)c23)c1)Nc1cccc(C(=O)Nc2ccc(S(=O)(=O)O)c3cc(S(=O)(=O)O)cc(S(=O)(=O)O)c23)c1`, the inhibition is 1.9%.

With `Ic1ccc(N2CCN(Cc3c[nH]c4ncccc34)CC2)cc1`, the inhibition is 7.68%.

For `CCCCCCCCCCCCCCCCOCC(COCC(F)(F)F)OP(=O)(O)OCO` (stereo not given), the inhibition is 6.55%.

Consider `O=C(O)c1ccccc1Nc1cccc(OCc2ccc3ccccc3n2)c1`, for which the inhibition was 8.8%.

`Nc1ncnc2c1ncn2[C@@H]1O[C@H](CO)[C@H](O)C1O` (stereo not given in full): the inhibition was 5.53%.

As for `C[C@](N)(Cc1ccc(O)cc1)C(=O)O`, the inhibition was 6.91%.

Take `COC(=O)c1c(-c2cc(OC)c(OC)c(OC)c2)c2ccc(OCc3ccccn3)cc2c(=O)n1-c1ccc(N)cc1`: the inhibition was 2.92%.

Regarding `CC(N=C(NC#N)Nc1ccncc1)C(C)(C)C` (stereo not given), the inhibition is -9.18%.

As for `N=C1Sc2ccccc2C2=NCCCN12`, the inhibition is 9.36%.

Regarding `Oc1ccc(-c2nc(-c3ccc(F)cc3)c(-c3ccncc3)[nH]2)cc1`, the inhibition is 7.36%.

Consider `O=C(OCCN1CCOCC1)C1(c2ccccc2)CCCCC1`, for which the inhibition was 2.35%.

Regarding `CCCCOC(=O)NS(=O)(=O)c1sc(CC(C)C)cc1-c1ccc(Cn2c(CC)nc3c(C)cc(C)nc32)cc1`, the inhibition was 10.7%.

For the molecule `COc1cc2nc(N3CC=[N+](C(=O)c4ccco4)CC3)nc(N)c2cc1OC`, the inhibition is 6.38%.

As to `C[n+]1cc2c3c(ccc2c2ccc4cc5c(cc4c21)OCO5)OCO3`, the inhibition was 145% (active).

Take `O=C1N(c2ccccc2)c2ccccc2C1(Cc1ccncc1)Cc1ccncc1`: the inhibition is -3.34%.
